Here are results for 69 sequences from PubChem BioAssay AID1508600 (Functional Genomics Laboratory (NCATS/FGL), 2020).

Out of some 53,000 sequences screened, about 3,700 (7%) were called active. This is one part of a sample in which actives are shown more often than they occur. Unmarked numbers belong to inactive results.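 The calls were made as follows: active = gene knockdowns whose robust z-score for IL-1 alpha signal is at least 2 or at most -2, so actives lie on both sides; inactive = the rest.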

This experiment is described as follows: Components of the Cytosolic LPS Sensing Pathway: Gene Identification via Genome-wide siRNA Screen.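 Also: robust z of the log signal after scaling to non-targeting control siRNA wells of the plate.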 The conditions noted are these: RAW264.7 macrophages, IL-1a HTRF, actives lie on both sides, screened at 100 nM (by protocol), cells primed 5 h with Pam3CSK4 first. A digest of the protocol: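 Knockdown: 100 nM siRNA, 48h, RAW264.7. Stimulation: Pam3CSK4 5 h, then LipidA via TransIT-TKO 24 h. Output: supernatant IL-1a HTRF, negative-control-normalized, log robust z-score; viability by CellTiter-Glo.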
On the technique in general: TR-FRET usually uses a lanthanide donor and a delayed reading to cut background.
GCUGAAGACCGACUACAAGTT against Cnih1: the z-score was 0.569.

In the case of GGGCAGCAUCGGACUAAAUTT against Agtr1a, the z-score is 2.35 (active).

On to GCUGUCGUUGAAGGCAUUGTT against Olfr317, for which the z-score is -0.828.

Consider GGCGGUUAAUGACAAGAACTT against Sdk2, for which the z-score is -0.0303.

Consider GGAAGGAGGAAAAGUAGGUTT against Peli1, for which the z-score was -0.00852.

With GGCACUUUUGAUUUCAGAUTT against Nrd1, the z-score was 3.52 (active).

On to GGCAAUGAUGAUCUCCUCUTT against Htra3, for which the z-score was 0.434.

Turning to GCUCUGCCUUCAGAUGACGTT against Olfr173, the z-score is -0.26.

In the case of GGAGUUUGUCUUCUCUUUCTT against Foxf1, the z-score is 0.0377.

As to GGAUGUCUGGAAUGAAACATT against Slc17a4, the z-score was -3.16 (active).

For GGUACUGGAAAGAAAUGAGTT against Exph5, the z-score was 0.356.

With GGGCCUUAAUUUUCCUUUUTT against Podxl, the z-score is -0.107.

As to ACAGGAGUCCAUAGCCGUCTT against Aspscr1, the z-score was -1.47.

Regarding GCACUUAGACUAUUCCAGGTT against Tph2, the z-score is -0.118.

Consider GGCCAUUGGACACAGAAUCTT against Rpl35a, for which the z-score is 2.28 (active).

As to GGGAAUGAGUCAGCUCUUUTT against Cd163, the z-score was -0.667.

Regarding GGGAAAAGCACGUUCUUGCTT against Arl10, the z-score was 0.34.

For the sequence GCAUUCAGACCAUGACACUTT against Trim30d, the z-score is 0.914.

GGUUGGCUUCAAAAAUAUGTT against Psmb1: the z-score is -1.04.

For the sequence GGUAAAUGGUUUAACUACGTT against Tmem117, the z-score was -0.68.

Regarding GGCCAGCAAAACAAAUGACTT against Slc34a2, the z-score is -1.01.

Regarding CCUGAUCAACAAACCGGAUTT against Rfxank, the z-score was 1.29.

Consider GGUGCUAGUGGUGACCAUGTT against Pign, for which the z-score is 2.2 (active).

Consider GGGACAGGAACAAACAAGCTT against Polq, for which the z-score is 2.

CCAUCUCAUCCCACGACACTT against Mrgprx1: the z-score is -0.334.

Regarding GGUGAAGAAAGCACUAGUUTT against Olfr979, the z-score is -0.873.

For the sequence CCAUAUGUAGCUAUGGUUATT against Cul2, the z-score is 0.741.

As for GCUGAAAGAUUUACUGCCCTT against Bhlhe41, the z-score was 2.95 (active).

In the case of GGUAUCAGACAGCUGUAACTT against Mptx1, the z-score was 0.359.

In the case of GGCAGUGGAGUUAACAACATT against Dsg1b, the z-score was -0.12.

Take CCGUUAAGUAGCUGGAAGATT against Ubl4b: the z-score was 0.488.

As to GGCCAAUGCCCUUUUUUGATT against Spem2, the z-score is 0.427.

Regarding GGAUAUGGUUAAAGCCAAATT against Zg16, the z-score is -0.172.

For the sequence GCUGAAAGUAUUCAUGUAATT against Sec13, the z-score was -1.6.

With CCCUCCUCAGUAUUGUACUTT against Dtx2, the z-score was 2.51 (active).

In the case of GCAGGCAUUCUGCUCUAUATT against Oxgr1, the z-score is 1.01.

On to GGGAACCAUCAAUAGGCACTT against Apol7a, for which the z-score was 0.923.

Regarding GGAGACAGAAUUCAAAACUTT against P2ry1, the z-score is 0.0725.

With GCCAUCACGAGCUAAAACCTT against Smad5, the z-score was -1.91.

As to GCCAGAGGAUAACCUAUCGTT against Dsg4, the z-score was -0.254.

Take GGCUAUGAGGACUCCUAUGTT against Plekha7: the z-score is -2.53 (active).

Consider GGCCUUCCUCUUCUGCUUATT against Csf3r, for which the z-score is 0.157.

As for GGCAGCAGAGAACAAGAAATT against Serbp1, the z-score is -1.43.

Turning to GGAGCCCUGUGUCUUGAGUTT against Ccl19, the z-score was -0.39.

In the case of CCUAGAUUCGGACAAGGAUTT against Kctd5, the z-score is -0.424.

For GGAGCAUCUCAAACCUUCATT against Lancl3, the z-score was -3.8 (active).

For GGCUUUGUCUUGAAUGGCUTT against Adgre1, the z-score was -1.11.

On to GGUGUGGACUAUGAUACCATT against Anxa9, for which the z-score is 0.984.

For the sequence GGAAAGUGUUCUCUACAUGTT against Olfr1093, the z-score was 0.878.

GGAGAGAGAUGAAAUUUGATT against Kif26b: the z-score was 1.79.

Regarding GCUUUAGAACAGAGGGUUATT against Scd4, the z-score is 0.989.

In the case of GGAACCUAAACGAACAAGGTT against Col6a2, the z-score is 2.18 (active).

Regarding CGGCAAAAUUAGCUAUUCATT against Exosc4, the z-score is 0.489.

In the case of “GGUGUCUGAUGAUGAAUAUTT against Cnnm3”, the z-score was 0.322.

Turning to GAGAAGAAAAAAUGCAGUGTT against Olfr825, the z-score is 0.0375.

Regarding GCCACGUGAUAGUAAUAAATT against Psmd12, the z-score was 0.0999.

On to CCAGGACUUACUCAGUAAUTT against Setd6, for which the z-score was -0.72.

On to GCUUAGACGACUAGACCUGTT against Slit2, for which the z-score was -0.186.

Turning to CCUCCACUUCGUGAGCGAATT against Xxylt1, the z-score is -1.25.

As to GGGAUGAUUUUGAGAUUUUTT against Dmpk, the z-score was 2.74 (active).

Consider GGCCUUAUCGGCAGAUAUUTT against Tmem44, for which the z-score was -1.24.

With GGCUCAGCUCAUGAACGACTT against Acvr2b, the z-score was -0.00307.

In the case of GGAUUUUCAAAGAGGACACTT against Cdca7l, the z-score is 0.735.

On to GGUGGAAGAAGAAAUUGUCTT against Tpd52l2, for which the z-score is -2 (active).

For GGAUGGGUUUGAUCUUAAUTT against Il13ra2, the z-score is 0.519.

Turning to GCUCAUUCUCAAAGGCUUATT against Rdh12, the z-score was 0.659.

On to GGCGGUGAUCCAGGGUUUATT against Klc2, for which the z-score is 2.62 (active).

On to GCAUUAUGGAAAGUUGGAGTT against Gabra4, for which the z-score was 0.915.

Turning to GCUCUGAUGGUCUACUGCUTT against Rgs3, the z-score was -0.347.
